Among all 15,000 compounds or so, about 60 (0.4%) were called active. What follows is part of a selection rich in actives, with near analogues and random picks from the rest. Values without a mark were called inactive. No stated cut-off is given here; in the data, active means activation above about 2.2%; inactive means the rest.
Assay: activates NOTCH signaling in reporter cells (AID 434982)
Conditions: NOTCH signaling luciferase reporter cells, luminescence; at 2.5 µM; active compounds read high
`O=C(Nc1ccc(OC(F)F)cc1)Nc1coc(-c2ccccc2)c1` gave an activation of -0.11%. `CCOC(=O)/C(C#N)=C/N=C(N/N=C/c1cccs1)SC` gave an activation of -0.19%. `CC(=O)N1C=CC(c2c[nH]c3ccccc23)C=C1` showed an activation of -0.43%. `O=C1C(Nc2ccccc2)=CC(c2ccc([N+](=O)[O-])cc2)N1c1ccccc1` (centres undefined) showed an activation of -0.41%. Compound `O=C(Nc1ccccc1C(=O)NC1CCSC1)c1cccc(Cl)c1` (centres undefined) has an activation of -0.57%. `O=C(O)c1ccccc1Nc1ccccc1F` showed an activation of -0.29%. Work on `Fc1ccc(NC(=S)N2CCN=C2Nc2ccc(F)cc2)cc1` yielded an activation of -1.11%. With `Cc1cc(-c2nc(C(=O)NN3CCCCC3)cs2)no1` the activation was -0.7%. For `CCOC(=O)c1ccc(NC)c(N)c1`, the activation was -0.75%. For `CC(C)(C)c1cc(C(=O)/C=C2/NC(=O)CS2)no1`, the activation was 0.5%. With `O=C1C=C(c2ccccc2)CN(C2CCCCC2)C1=O` the activation was -1.07%. `O=S(=O)(CCSc1ccccc1NS(=O)(=O)c1cccs1)c1ccc(Cl)cc1` showed an activation of -0.38%. For `O=C(Cn1c(=Nc2ccc(F)cc2)oc2ccccc2c1=O)c1ccccc1`, the activation was -0.66%. In the case of `c1ccc(-c2nsc(N3CCNCC3)n2)cc1`, the activation is reported as 0.94%. With `Cc1nc(-c2nnc(SCC(=O)c3ccc(F)cc3)n2C)cs1` the activation was -0.64%. Work on `N#C/C(=C\c1cccn1S(=O)(=O)c1ccccc1)C(=O)c1ccccc1` yielded an activation of 0.09%. With `CC(=O)Nc1ccc(NC(=O)c2cc(C)ccc2[N+](=O)[O-])c(C)c1` the activation was -0.09%. For `Cc1nc(-c2ncc(-c3ccccc3)o2)c(C(F)(F)F)o1`, the activation was -4.8%. For `COC(=O)c1c(C(=O)OC)c2n(c1C)CCS2`, the activation was 3.54% (active). `CC(C)(C)NC(=O)NCC(c1ccc[nH]1)C(F)(F)F` (centres undefined) gave an activation of -0.29%. Compound `COc1ccc(Cc2nc(C(C)(C)C)cs2)cc1` has an activation of 0.28%. Work on `CC(N)=NCCc1ccncc1` yielded an activation of -0.78%. Work on `Cn1cc(Br)c(-c2cccc(NC(=O)c3ccccc3Cl)c2)n1` yielded an activation of -0.38%. With `Clc1ccc(C2=NN(Cc3ccccc3)CC2)s1` the activation was 0.29%. `COCCOc1ccc(NC(=S)N2CCOCC2)cc1` gave an activation of 0.32%. With `COc1ccc(C(=O)NNC(=O)c2c(OC)cc(C(F)(F)F)cc2C(F)(F)F)cc1` the activation was 0.11%. For `CCOC(=O)c1c(C)nn(-c2ncccc2NC(=O)Nc2cccc(Cl)c2Cl)c1C`, the activation was -0.32%. Work on `NC(=S)N/N=C\Cc1nnnn1-c1ccc(Cl)cc1` yielded an activation of 0.16%. `Oc1ccccc1C=Nc1ccc(F)cc1` showed an activation of -0.14%. With `N#C/C(=C\c1cccs1)C(=O)NCCc1c[nH]c2ccccc12` the activation was 0.42%. For `CC(=O)Nc1cccc([N+](=O)[O-])c1`, the activation was 6.11% (active). With `Cn1cnc(S(=O)(=O)Nc2ccc3[nH]ccc3c2)c1` the activation was -0.46%. `Cc1ccc(OC(=O)c2cccc([N+](=O)[O-])c2)c(Br)c1` gave an activation of 0.36%. Compound `O=C(NC(=O)C1CCN(c2ncccc2[N+](=O)[O-])CC1)Nc1ccc(Cl)cc1` has an activation of 0.44%. `CC(=O)NC12CC3(C)CC(C)(CC(C)(C3)C1)C2` showed an activation of 1.34%. With `N#Cc1c(-c2cccs2)cc(-c2cccs2)nc1N` the activation was -0.55%. For `Cc1c(S(=O)(=O)N2CCOCC2)ccc(Cl)c1F`, the activation was -1.27%. Work on `NNC(=O)c1csc(-c2ccc(C(F)(F)F)cn2)n1` yielded an activation of -0.19%. For `COc1cc(NC(=O)c2ncc(C(F)(F)F)cc2Cl)c(C(=O)O)cc1OC`, the activation was -0.4%.
